Composite z-score and z-score data for 5 molecules are collected here from PubChem BioAssay.

Assay [1] can be described thus: small molecules captured by biotinylated probe aFSTL3 – biochemical, small-molecule microarray, fluorescence 635/667, stem cell growth factor project, primary screen (AID 1064).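 Further: measures binding of the biotinylated anti-FSTL3 antibody to printed compounds.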 The following applies: higher = more signal.
A short description of assay [2]: binders from COS7 lysate, DM2A8 probe, primary screen, torsin A project, cell lysate, small-molecule microarray, fluorescence 635/667 (AID 1065). Conditions: higher = more signal, COS7 lysate expressing mutant human TOR1A.
The nature of assay [3]: small molecules captured by biotinylated probe aFGF2 – biochemical, small-molecule microarray, fluorescence 635/667, stem cell growth factor project, primary screen (AID 1067).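 Further: measures binding of biotinylated aFGF2 protein to printed compounds on slides; z-score merges feature fluorescence and signal-to-noise across triplicate slides.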 Conditions: higher = more signal.
Assay [4] can be described thus: small molecules captured by biotinylated probe aFGF10 – biochemical, small-molecule microarray, fluorescence 635/667, stem cell growth factor project, primary screen (AID 1071).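 Further: score merges 667 nm spot intensity and signal to noise from triplicate slides.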 Conditions: higher = more signal.
Assay [5] concerns the target Neurogenic locus notch homolog protein 2 (Homo sapiens) (UniProt Q04721). Description: small molecules binding Notch2 protein – biochemical, small-molecule microarray, 635 nm fluorescence, stem cell growth factors, primary screen (AID 1073). Conditions: higher = more signal.
For assay [6], the target named is Pro-neuregulin-1, membrane-bound isoform (Homo sapiens) (UniProt Q02297). Kind of assay: small molecules binding neuregulin-1 protein – biochemical, small-molecule microarray, fluorescence 635/667, psychiatric disease protein project, primary screen (AID 1075).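 Further: score combines 667 nm spot fluorescence with signal to noise.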 The following applies: NRG1 binding, 635 nm fluorescence, higher = more signal.
Sequence of Pro-neuregulin-1, membrane-bound isoform (Homo sapiens) (Q02297 whole entry, looked up, the tested form may be a part, canonical isoform): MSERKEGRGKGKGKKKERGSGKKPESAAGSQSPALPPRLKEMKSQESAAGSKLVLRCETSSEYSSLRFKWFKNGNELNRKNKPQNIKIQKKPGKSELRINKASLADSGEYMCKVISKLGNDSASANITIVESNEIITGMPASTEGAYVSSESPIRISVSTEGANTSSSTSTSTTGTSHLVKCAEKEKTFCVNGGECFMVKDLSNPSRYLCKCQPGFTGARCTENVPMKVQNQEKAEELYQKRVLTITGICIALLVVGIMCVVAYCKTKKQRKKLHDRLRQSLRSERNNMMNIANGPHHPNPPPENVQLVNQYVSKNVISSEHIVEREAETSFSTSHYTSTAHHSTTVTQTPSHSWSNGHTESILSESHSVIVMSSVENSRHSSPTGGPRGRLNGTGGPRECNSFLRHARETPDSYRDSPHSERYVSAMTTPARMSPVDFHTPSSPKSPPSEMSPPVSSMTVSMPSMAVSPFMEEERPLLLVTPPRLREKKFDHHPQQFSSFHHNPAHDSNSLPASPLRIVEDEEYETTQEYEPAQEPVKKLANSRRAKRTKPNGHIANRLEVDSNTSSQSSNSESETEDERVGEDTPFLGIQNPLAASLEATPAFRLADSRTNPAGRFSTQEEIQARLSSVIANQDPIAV
Assay [7] relates to Neuregulin-1 EGF-like domain. Kind of assay: small molecules binding NRG1 EGF domain – biochemical, small-molecule microarray, 635 nm fluorescence, primary screen (AID 1081).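 Further: binding of the protein to compounds printed on small-molecule microarray slides.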 The following applies: higher = more signal.
A short description of assay [8]: FRG1 expression reporter modulators in myotubes – cell-based, C2C12 myotubes, firefly/Renilla luciferase, luminescence, FRG1 inhibition for FSHD, primary screen (AID 1084). The following applies: FRG1 promoter luciferase, higher = more signal, called active from +8 up or from −8 down.
A short description of assay [9]: small molecules captured by biotinylated probe aFST – biochemical, small-molecule microarray, fluorescence 635/667, stem cell growth factor project, primary screen (AID 1086).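 Further: score merges 667 nm fluorescence with signal-to-noise of each printed compound spot.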 Conditions: higher = more signal.
A short description of assay [10]: binders of probe aHhip on microarray, primary screen, stem cell growth factor project, biochemical, small-molecule microarray, fluorescence 635/667 (AID 1087).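 Further: score merges spot fluorescence at 667nm with spot signal to noise ratio.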 The following applies: higher = more signal.
The subject of assay [11] is PRMT1 (protein arginine N-methyltransferase 1). Description: small molecules binding arginine methyltransferase PRMT1 – biochemical, small-molecule microarray, 635 nm fluorescence, primary screen (AID 1088).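 Further: binding of Prmt1 protein to compounds spotted on small-molecule microarray slides.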 The following applies: higher = more signal.
Assay [12] can be described thus: growth effects on S. cerevisiae YJM789 – YJM789 clinical isolate, OD600, 24 h, basal, primary screen (AID 1089).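 Further: growth of clinical yeast isolate S. cerevisiae YJM 789 seeded 1000 cells per well; test concentration not given here.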 The following applies: higher = more signal, called active from +8 up or from −8 down.
Assay [13] is described as follows: S. pombe growth modifiers, basal conditions – strain 972, OD600, 24 h, no modulator, primary screen (AID 1090).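 Further: basal condition with compound alone and no growth modifier present; test concentration not given here.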 The following applies: S. pombe 972 growth, higher = more signal, called active from +8 up or from −8 down.
A short description of assay [14]: budding yeast growth modifiers under rapamycin – strain BY4716, OD600, 96 h, primary screen (AID 1091). Further: test concentration not given here. The following applies: S. cerevisiae BY4716 + rapamycin, higher = more signal, called active from +8 up or from −8 down.
Assay [15] deals with Torsin-1A-interacting protein 2 (Homo sapiens) (UniProt Q8NFQ8). Kind of assay: small molecules binding lysate-expressed LULL1 – cell lysate, human LULL1 lysate, 635/667 nm fluorescence, primary screen (AID 1092).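 Further: probe is lysate of COS7 cells overexpressing human LULL1; score merges per-feature 667 nm fluorescence with signal-to-noise.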 The following applies: small-molecule microarray, hLULL1 lysate binding, 635 nm fluorescence; higher = more signal.
Sequence of Torsin-1A-interacting protein 2 (Homo sapiens) (Q8NFQ8 whole entry, looked up): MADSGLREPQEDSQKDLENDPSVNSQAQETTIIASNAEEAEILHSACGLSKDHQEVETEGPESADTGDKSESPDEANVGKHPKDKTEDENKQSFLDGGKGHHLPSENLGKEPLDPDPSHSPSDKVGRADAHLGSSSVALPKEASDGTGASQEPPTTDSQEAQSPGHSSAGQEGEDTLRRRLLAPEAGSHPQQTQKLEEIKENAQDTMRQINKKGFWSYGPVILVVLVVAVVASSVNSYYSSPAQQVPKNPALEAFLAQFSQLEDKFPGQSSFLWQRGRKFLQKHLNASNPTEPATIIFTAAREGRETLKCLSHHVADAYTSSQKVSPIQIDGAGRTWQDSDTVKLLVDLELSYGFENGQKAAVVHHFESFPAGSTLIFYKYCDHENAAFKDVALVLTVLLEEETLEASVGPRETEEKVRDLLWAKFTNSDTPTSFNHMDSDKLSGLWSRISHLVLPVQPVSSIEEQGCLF
Assay [16] in a line: optical density change of DRC41 E. coli – strain DRC41, OD650, 24 h, E. coli filamentation project, primary screen (AID 1093).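 Further: MC1000 strain lacking acrAB efflux and sulA so SOS filamentation is blocked; test concentration not given here.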 Conditions: E. coli DRC41 growth, higher = more signal, called active from +8 up or from −8 down.
Assay [17] in a line: probe aLefty2 binding to arrayed compounds – biochemical, biotinylated probe, 635/667 nm fluorescence, primary screen (AID 1094).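 Further: score merges spot fluorescence near 667 nm with spot signal-to-noise ratio.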 The following applies: small-molecule microarray, higher = more signal.
The subject of assay [18] is Noggin (protein binding on small-molecule microarray). Description: small molecules binding Noggin protein – biochemical, 635/667 nm fluorescence, primary screen (AID 1095).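 Further: score merges 667 nm feature fluorescence with signal to noise over triplicate slides.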 Conditions: 635 nm fluorescence, higher = more signal.
In assay [19] the target is Neurogenic locus notch homolog protein 3 (Homo sapiens) (UniProt Q9UM47). Kind of assay: small molecules binding NOTCH3 protein – biochemical, 635/667 nm fluorescence, primary screen (AID 1096). Conditions: small-molecule microarray, 635 nm fluorescence, higher = more signal.
Assay [20] is described as follows: probe aEGFR binding to arrayed compounds – biochemical, biotinylated probe, 635/667 nm fluorescence, primary screen (AID 1097).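 Further: probe is a biotinylated anti-EGFR antibody binding compounds printed on slides; score combines fluorescence near 667 nm and signal to noise of each spot.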 The following applies: small-molecule microarray, higher = more signal.

Active and inactive are the calls of the source.

Sequence of Neurogenic locus notch homolog protein 2 (Homo sapiens) (Q04721 whole entry, looked up, canonical isoform): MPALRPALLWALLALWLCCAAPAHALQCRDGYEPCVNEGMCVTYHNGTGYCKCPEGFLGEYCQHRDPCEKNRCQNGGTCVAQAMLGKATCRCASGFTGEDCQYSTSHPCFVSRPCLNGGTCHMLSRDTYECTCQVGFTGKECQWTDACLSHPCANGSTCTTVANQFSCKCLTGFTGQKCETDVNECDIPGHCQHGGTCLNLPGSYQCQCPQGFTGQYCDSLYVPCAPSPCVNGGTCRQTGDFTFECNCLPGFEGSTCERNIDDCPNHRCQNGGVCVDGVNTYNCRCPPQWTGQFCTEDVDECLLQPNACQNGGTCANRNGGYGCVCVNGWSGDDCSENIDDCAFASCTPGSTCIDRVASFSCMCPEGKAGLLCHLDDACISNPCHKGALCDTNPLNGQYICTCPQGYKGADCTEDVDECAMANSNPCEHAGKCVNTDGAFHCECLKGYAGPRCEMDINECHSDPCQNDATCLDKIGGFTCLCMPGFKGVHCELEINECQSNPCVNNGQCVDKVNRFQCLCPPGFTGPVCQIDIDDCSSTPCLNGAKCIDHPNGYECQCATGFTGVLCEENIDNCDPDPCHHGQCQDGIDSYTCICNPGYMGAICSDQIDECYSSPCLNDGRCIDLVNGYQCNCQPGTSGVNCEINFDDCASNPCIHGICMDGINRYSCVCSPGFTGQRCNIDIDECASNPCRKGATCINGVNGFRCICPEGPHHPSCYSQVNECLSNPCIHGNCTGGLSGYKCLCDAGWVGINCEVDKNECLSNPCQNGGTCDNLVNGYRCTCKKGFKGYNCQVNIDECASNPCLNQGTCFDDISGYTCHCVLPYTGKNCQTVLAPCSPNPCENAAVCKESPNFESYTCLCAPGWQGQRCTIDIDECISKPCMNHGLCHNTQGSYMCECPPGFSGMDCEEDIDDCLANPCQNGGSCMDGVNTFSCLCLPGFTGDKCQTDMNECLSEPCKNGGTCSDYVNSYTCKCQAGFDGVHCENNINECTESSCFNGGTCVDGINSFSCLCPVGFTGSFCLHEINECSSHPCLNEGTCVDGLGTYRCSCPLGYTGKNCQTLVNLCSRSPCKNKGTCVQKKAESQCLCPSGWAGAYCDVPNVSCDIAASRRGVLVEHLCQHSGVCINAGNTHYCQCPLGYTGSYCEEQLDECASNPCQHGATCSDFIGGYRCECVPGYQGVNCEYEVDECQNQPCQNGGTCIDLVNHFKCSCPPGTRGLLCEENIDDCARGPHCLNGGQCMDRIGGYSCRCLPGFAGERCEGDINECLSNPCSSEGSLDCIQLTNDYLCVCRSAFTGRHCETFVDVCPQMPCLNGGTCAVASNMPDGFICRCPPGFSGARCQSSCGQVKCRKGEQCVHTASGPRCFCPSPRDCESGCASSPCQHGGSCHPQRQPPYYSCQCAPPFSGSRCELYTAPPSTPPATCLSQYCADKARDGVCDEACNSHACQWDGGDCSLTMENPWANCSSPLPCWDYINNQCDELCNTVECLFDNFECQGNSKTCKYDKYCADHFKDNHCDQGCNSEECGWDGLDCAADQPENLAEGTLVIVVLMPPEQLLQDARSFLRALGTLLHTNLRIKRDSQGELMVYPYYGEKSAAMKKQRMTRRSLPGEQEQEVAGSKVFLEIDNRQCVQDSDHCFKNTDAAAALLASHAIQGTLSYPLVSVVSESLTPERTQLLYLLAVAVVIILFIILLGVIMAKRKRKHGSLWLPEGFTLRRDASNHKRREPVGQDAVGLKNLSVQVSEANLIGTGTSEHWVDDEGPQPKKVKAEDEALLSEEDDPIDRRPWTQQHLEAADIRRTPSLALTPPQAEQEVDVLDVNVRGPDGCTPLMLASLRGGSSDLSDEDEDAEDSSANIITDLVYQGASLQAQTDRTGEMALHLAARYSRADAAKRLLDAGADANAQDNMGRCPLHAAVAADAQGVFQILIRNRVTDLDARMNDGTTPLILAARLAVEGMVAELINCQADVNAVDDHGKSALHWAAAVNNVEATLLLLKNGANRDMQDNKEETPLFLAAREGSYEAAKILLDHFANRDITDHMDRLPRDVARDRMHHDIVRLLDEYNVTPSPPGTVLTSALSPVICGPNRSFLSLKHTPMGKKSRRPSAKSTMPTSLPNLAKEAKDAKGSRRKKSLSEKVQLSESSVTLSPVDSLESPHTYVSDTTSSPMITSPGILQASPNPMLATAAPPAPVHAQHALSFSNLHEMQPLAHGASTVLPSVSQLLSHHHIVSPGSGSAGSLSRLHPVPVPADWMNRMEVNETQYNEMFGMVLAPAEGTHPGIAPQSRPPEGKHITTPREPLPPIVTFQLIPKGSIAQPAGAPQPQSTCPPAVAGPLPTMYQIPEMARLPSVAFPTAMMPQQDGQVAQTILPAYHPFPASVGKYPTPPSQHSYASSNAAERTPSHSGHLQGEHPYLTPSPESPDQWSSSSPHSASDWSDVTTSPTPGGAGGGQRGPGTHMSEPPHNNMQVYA

Turning to `CCCNC(=O)[C@@H]1c2ccccc2C(=O)N(Cc2ccccc2Cl)[C@H]1c1ccc(CO)cc1`, the composite z-score was found to be 0.198 in assay [1]; 0.274 in [2]; 0.0336 in assay [3]; 0.633 in assay [4]; 1.17 in [5]; 0.963 in assay [6]. Also, the composite z-score in assay [7] was 1.21; in assay [9] it was 0.703; in assay [10], -0.216; in assay [11], 1.55; in [15], 2.47; in assay [17], 0.102. Besides, the results for the composite z-score in assay [18], in assay [19] and in assay [20] were 0.751, 1.05 and 0.116, respectively. Further, the z-score in [8] is -1.18 (inactive); in assay [12] it was -0.0545 (inactive); in assay [13] it was -0.64 (inactive); in assay [14] it was 0.152 (inactive); in assay [16], 2.2 (inactive).

Consider `O[C@@H](Cc1ccccc1)[C@H]1C2C=CCCC(c3ccccc3)=C2CN1Cc1cccc(Cl)c1` (stereo not given in full), for which the composite z-score in assay [1] is -0.39; in assay [2], 0.507; in assay [3], -0.015; in assay [4], 0.271; in assay [5] it was 0.799; in assay [6] it was 1.08. For the same molecule, the composite z-score in assay [7] was 1.07; in assay [9], 0.26; in assay [10] it was -0.0047; in [11] it was 1.44; in [15], 1.73; in assay [17], -0.106. The results for the composite z-score in assay [18], in assay [19] and in [20] were 0.96, 1.12 and -0.0549, respectively. Also, the z-score is -2.31 (inactive) in assay [8]; -0.122 (inactive) in assay [12]; -3.65 (inactive) in assay [13]; -1.09 (inactive) in assay [14]; 2.78 (inactive) in assay [16].

Consider `O=C1C[C@@H](O)[C@@H](O)[C@@H]2[C@@H]3C(=O)N(Cc4ccc5c(c4)OCO5)C(=O)[C@@H]3CC[C@@H]12`, for which the composite z-score in assay [1] was -0.612; in assay [2], 0.196; in assay [3], -0.149; in assay [4], 0.833; in assay [5] it was 0.651; in assay [6] it was -0.13. For the same molecule, the composite z-score in assay [7] is 0.568; in [9], 0.278; in [10], 0.065; in [11] it was 0.555; in assay [15] it was 1.01; in assay [17], -0.072. The composite z-score in assay [18] turned out to be 0.495; in [19] it was 1.12; in assay [20], 0.0414. Also, the z-score in [8] is 0.324 (inactive); in assay [12], 0.489 (inactive); in assay [13], 0.481 (inactive); in assay [14], -0.246 (inactive); in [16] it was 0.701 (inactive).

For `CC(C)C[C@@H]1NC(=O)[C@H]2C[C@@H](C(=O)O)[C@@H](c3ccc(O)cc3)N2C1=O`, the composite z-score in [1] is 1.29; in assay [2] it was 1.31; in assay [3], -0.087; in [4], -0.211; in assay [5], -0.506; in [6], 1.47. The composite z-score in assay [7] turned out to be 1.29; in assay [9], 0.123; in assay [10], 0.613; in [11] it was 0.879; in assay [15], 1.15; in [17], 0.449. Besides, the figures for the composite z-score in assay [18], in [19] and in [20] were 0.4, 0.436 and 0.0577, respectively. In addition, the z-score is 6.75 (inactive) in assay [8]; 0.634 (inactive) in assay [12]; -0.213 (inactive) in assay [13]; 1.83 (inactive) in [14]; 0.831 (inactive) in assay [16].

`C=CC[C@@H]1C=C[C@H](ON=C2c3cc(OC)ccc3O[C@H](c3cccc(OC)c3)[C@H]2O)[C@@H](CO)O1`: the composite z-score in assay [1] is -0.342; in assay [2] it was 0.0359; in assay [3], -0.1; in assay [4] it was 0.415; in [5] it was 0.144; in [6], 0.0499. Also, the composite z-score in assay [7] was -0.199; in assay [9], 0.127; in assay [10], -0.0994; in assay [11] it was -0.524; in [15] it was 0.813; in assay [17] it was -0.233. In addition, the composite z-score was -0.0543 in assay [18], 0.0033 in assay [19] and -0.133 in assay [20]. For the same molecule, the z-score in assay [8] is -0.577 (inactive); in [12], -0.39 (inactive); in [13], -0.851 (inactive); in assay [14], -1.42 (inactive); in assay [16], 0.686 (inactive).
